About 83,000 compounds went through this panel and 20% of them were active in at least one assay; those are over-represented in the sample as a whole.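 In brief: 96-well plates, 48 h treatment, single concentration, percent growth endpoint.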 A number with no mark means an inactive call. Calls of active or inactive are those of the source.
Test system: MDA-MB-435 melanoma
Experiment: NCI-60 one-dose screen, 48 h (100 = growth as untreated, 0 = no growth, -100 = all killed)
Details: 10 µM unless noted
Protocol: Growth inhibition of the MDA-MB-435 human Melanoma tumor cell line is measured as a screen for anti-cancer activity. Cells are grown in 96 well plates and exposed to the test compound for 48 hours. Compounds are tested at a single concentration, which is 10^-5 M for most compounds. The reported endpoint is percent growth (GI% or GIPRCNT), where numbers from 0 - 100% represent growth inhibition, and numbers from -100% - 0 represent cell death. For example, a value of 40 represents 60% growth inhibition. A value of 0 means no net growth occurred over the course of the experiment. A value of -40 indicates 40% of cells at the beginning of the experiment died by the end of the experiment. A value of -100 means all cells are dead at the end of the experiment.
NCI-60 Human Tumor Cell Lines Screen was performed using the standard one-dose NCI protocol, which is described in more detail at https://dtp.cancer.gov/discovery_development/nci-60/default.htm.
Compounds with GIPRCNT values below 10 were considered active. Activity score was based on GIPRCNT using the following formula: […]
Score is 0 for GIPRCNT values of 100 or above, 50 for GIPRCNT values of 0, and 100 for GIPRCNT values of -100.

| Compound | growth |
| --- | --- |
| Cc1ncc(C(=O)Nc2ccc(CN3CCN(C)CC3)c(C(F)(F)F)c2)cc1C#Cc1cnc(N)cc1C#N | -95.8% (active) |
| CC(C)(C)[Si](C)(C)OC1[C@@H](O[Si](C)(C)C(C)(C)C)[C@@H](CNC(=O)NC(=O)CCl)O[C@H]1n1cnc2c(NC(=O)Nc3ccccc3)ncnc21 (stereo not given in full) | -79.1% (active) |
| C[C@H](c1nc2ccc(N)cc2[nH]1)[C@H]1CC[C@H]2[C@@H]3CCC4=CC(=O)CC[C@]4(C)[C@H]3CC[C@]12C | 95.7% |
| CCOC(=O)[C@@H]1CCCN(S(=O)(=O)c2ccc(S(=O)(=O)N(CC)CC)c(F)c2)C1 | 75.6% |
| COc1ccc(C(=O)NNc2nc(Cl)nc(N3CCN(C(c4ccccc4)c4ccccc4)CC3)n2)cc1 | 90.6% |
| O=S(=O)(NCCNc1nccc(-c2c(-c3cccc(O)c3)nc3occn23)n1)c1cccc(F)c1 | 34.3% |
| C/C(=N\NC(=O)CSc1nc2ccccc2c(=O)n1Cc1ccc(S(N)(=O)=O)cc1)c1ccc(F)cc1 | 104% |
| O=S(=O)(NCCCNc1nccc(-c2c(-c3cccc(O)c3)nc3occn23)n1)c1ccc(Cl)cc1 | 33.8% |
| O=C(C1CCC1)N1N=C(c2ccc(-n3ccc(C(F)(F)F)n3)cc2)CC1c1ccc[nH]1 (stereo not given) | 99.7% |
| CN1C(N2CCN(S(=O)(=O)c3ccccc3)CC2)=NS(=O)(=O)c2ccccc21 | 109% |
| O=S(=O)(NCCNc1nccc(-c2c(-c3cccc(O)c3)nc3occn23)n1)c1ccc(Cl)cc1 | 45.4% |
| O=C(O)c1ccc(NCc2cn(-c3ccc(C(F)(F)F)cc3)nc2-c2ccc(C(=O)O)cc2)cc1 | 102% |
| Oc1ccc(C2c3ccccc3Oc3ccccc32)c2cccnc12 | 27.3% |
| OCc1cnccc1NCCCCOc1ccc(Oc2ccccc2)cc1 | 59.9% |
| Cc1ccc(-n2nc3c(c(C#N)c2=O)CC(c2ccccc2[N+](=O)[O-])C([N+](=O)[O-])=C3O)cc1 (stereo not given) | 96.7% |
| COc1ccc(CCn2cncc2-c2c[nH]c3ccccc23)cc1 | 100% |
| COc1ccc(C(=O)c2nc3ccccc3n2CC(=O)c2ccc(Cl)cc2)cc1 | -55.4% (active) |
| O=C1Nc2cc(-c3ccc(NC(=O)c4ccccc4)cc3)ccc2/C1=C/c1ccc[nH]1 | 99.5% |
| C[C@H]1[C@H]2[C@H]3CC[C@@H]4[C@@]5(C)CC[C@H](O)C(C)(C)[C@@H]5CC[C@@]4(C)[C@]3(C)CC[C@]23CO[C@]1(C)[C@@H](C(=O)/C=C\c1ccco1)C3 | 17.8% |
| N#CC1C(C#N)C2c3ccccc3C=CN2C1C(=O)c1ccc(Br)cc1 (stereo not given) | 100% |

| Compound | growth |
| --- | --- |
| N#Cc1c(NC(=O)NCc2ccccc2)sc2c1CCCCC2 | -40.5% (active) |
| CC1(C)NCCC[C@]2(C)[C@H]3CC[C@@H]4[C@H]5[C@H](C(=O)/C=C/c6ccco6)CC[C@]5(CO)CC[C@@]4(C)[C@]3(C)CC[C@@H]12 | 66.7% |
| CNCCOc1nc2c3cnccc3cc(-c3cc(OC)c(OC)c(OC)c3)c2c2ccncc12 | -90.1% (active) |
| CCCOC(=O)N[C@H]1CCc2c(Cl)c(OC)c(OC)c(OC)c2-c2ccc(SC)c(=O)cc21 | -26.9% (active) |
| O=C(/C=C/c1ccc[nH]1)c1ccc(-n2ccc(C(F)(F)F)n2)c(F)c1 | 99.3% |
| COc1ccc(C(=O)C2C(C#N)C(C#N)C3C=Cc4ccccc4N32)cc1 (stereo not given) | -47.8% (active) |
| Cc1nc2sccn2c1-c1cn2ccsc2n1 | 95.9% |
| COc1ccc(C(=O)C2C(C#N)C(C#N)C3c4ccccc4C=CN23)cc1 (stereo not given) | 96.1% |
| C=C1C(=O)O[C@H]2[C@H]1CC/C(COC(=O)NCc1c[nH]c3ccc(Br)cc13)=C\CC[C@@]1(C)O[C@@H]21 | -56.5% (active) |
| Cc1c(C(=O)NCCC(=O)NO)sc2ncnc(Nc3ccc(NC(=O)Nc4cccc(C(F)(F)F)c4)cc3)c12 | 103% |
| COCCCN1CC(O)=C(c2nc(-c3ccc(C)cc3)cs2)C1=N | 105% |
| O=C(N/N=C/c1ccc(Oc2ccccc2)cc1)c1cnn2c1NC(c1ccccc1)C2 (stereo not given) | 4.46% (active) |
| COc1ccc(/C=C/c2nc(Nc3ccc(Cl)cc3)c3ccccc3n2)cc1 | 55.3% |
| COc1cc2nc(-c3ccc(Cl)cc3)cc(OCCCN3CCOCC3)c2cc1OC | 10.2% |
| COc1cc(NC(C)CCCNC(=O)CCC(=O)NCCCNCCCCCCCCCCNCCCNC(=O)CCC(=O)NCCCC(C)Nc2cc(OC)cc3cccnc23)c2ncccc2c1 (stereo not given) | 75.8% [8 µM] |
| CCOC(=O)CCN(CC(C)C)C(=S)Nc1ccccc1 | 102% |
| CC1(C)CC(=O)C2=C(C1)N(c1ccc(F)cc1F)C(N)=C(C#N)C2c1cc(Br)ccc1F (stereo not given) | 101% |
| O=C(CSc1nc2ccccc2[nH]1)NCc1ccccc1 | 95.8% |
| CCCCCCNC(=O)Nc1ccc2cc3ccc(NC(=O)NCCCCCC)cc3nc2c1 | -83.6% (active) |
| C[C@H]1[C@H](C)CC[C@]2(C(=O)Nc3ccc4ncccc4c3)CC[C@]3(C)C(=CC[C@@H]4[C@@]5(C)CCCNC(C)(C)[C@@H]5CC[C@]43C)[C@H]12 | -91.8% (active) |

— PubChem BioAssay (NCI)
